Source: PubChem (National Center for Advancing Translational Sciences (NCATS))
Hits are enriched below; roughly 8.2% of the tested compounds scored in any of these assays.
SW480 rerep – A quantitative high throughput screen for small molecules that induce DNA re-replication in SW480 colon adenocarcinoma cells. hit rate 1.8% among 340,000. AID 624297, 2012. Potency, µM (series often up to 46.1 µM), for the others: at the highest dose re-replication activation, actives largely listed as activators. SW480 DNA re-replication, Hoechst DNA content imaging, 48 h; note: % of control where 0% means no effect; nearly all actives have a fitted effect of over 55% in size
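Quantitative HTS format with DMSO vehicle controls; 48 hr drug incubation at 37 C, then 40 min Hoechst staining and scanning imager measurement at 405 nm excitation.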
KB-V1 MDR tox – qHTS assay for MDR1-selective chemotherapeutics: Primary screen using the drug-selected MDR subline cells KB-V1. Potency, µM (top dose mostly 46.1 µM), most hits filed as cytotoxic. KB-V1 MDR cells viability, CellTiter-Glo, 72 h. hit rate 3.4% among 400,000; note: % is set by controls: 0 for no effect and ±100 for the full control effect; nearly all actives have a fitted effect of over 60% in size
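Cytotoxicity via CellTiter-Glo luminescence after 72 h compound exposure at 37 degrees C. Cells: drug-selected KB-V1 line, DMEM phenol-red free plus 10% FBS. Compounds tested at multiple concentrations; normalized data fitted to concentration-effect curves.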
ELG1 repair inh – qHTS screen for small molecules that inhibit ELG1-dependent DNA repair in human embryonic kidney (HEK293T) cells expressing luciferase-tagged ELG1; HEK293T ELG1-luciferase reporter, luminescence, 16 h; DNA damage induced by 5-fluorouridine; Potency, µM (highest dose often 46.1 µM), for the others: top-dose activity change, negative = inhibition, usual class: inhibitors; hit rate 2.3% among 330,000; AID 504467, 2011; note: % is set by controls: 0 for no effect and ±100 for the full control effect; nearly all actives have a fitted effect of over 55% in size
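In this reporter screen, reduction of luminescence relative to DMSO vehicle indicated activity. Compounds and 5-fluorouridine were added together to 2,000 cells per well, incubated for 16 hr at 37 °C, then developed with ONE-Glo.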
KB-3-1 tox – qHTS assay for MDR1-selective chemotherapeutics: Primary screen using the parental adenocarcinoma cell KB-3-1. KB-3-1 viability, CellTiter-Glo ATP luminescence, 72 h. hit rate 1.4% among 400,000. Potency, µM (series often up to 46.1 µM), actives largely listed as cytotoxic; note: % is set by controls: 0 for no effect and ±100 for the full control effect; nearly all actives have a fitted effect of over 60% in size
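Luminescent ATP read-out (CellTiter-Glo) measures survival of drug-naive KB-3-1 cells after 72 h compound exposure at 37 °C. Titration series was screened from lowest to highest concentration, with DMSO vehicle plates as background controls.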
MCF10A rereplic – A quantitative high throughput screen for small molecules that induce DNA re-replication in MCF 10a normal breast cells; hit rate 2.9% among 350,000; AID 624296, 2012; MCF 10A DNA re-replication, Hoechst nuclear intensity, 48 h; Potency, µM (highest dose often 46.1 µM), without a hit: top-dose activity, positive = re-replication, hits mostly activators; note: % of control where 0% means no effect; nearly all actives have a fitted effect of over 50% in size
* marks the source's active call; other numbers are inactive results; i = inactive; ? = inconclusive; . = no result given; [ ] = dose if it differs, or a comment. Calls come from the whole dose curve; as a rule, active = well fitted curve in the direction sought with a large enough effect; inconclusive = small, poorly fitted or top-dose-only effect, or another doubt; inactive = no such curve, though single readings can be large; an effect the other way counts as inactive or inconclusive. Potency is the fitted concentration of half-maximal effect.

SMILES	SW480 rerep	KB-V1 MDR tox	ELG1 repair inh	KB-3-1 tox	MCF10A rereplic
N#CC1(NC(=O)CSc2n[nH]c(-c3ccccc3)n2)CCCCC1	3.0%	i	1.9%	i	-0.6%
Cc1ccc(Cl)cc1N1CCN(C(CC(C)C)c2nnnn2CC2CCCO2)CC1 (centres undefined)	-3.7%	?	-5.9%	?	2.91µM*
O=C(Nc1sc(-c2ccccc2)cc1C(=O)O)c1ccccc1	1.9%	i	?	i	14.8%
Cc1ccc(Cl)cc1NC(=O)C(=O)N/N=C/c1ccc2c(c1)OCO2	-0.7%	i	13.4%	i	4.6%
COc1ccc(C(=O)C(CN2CCCC2)c2ccccc2)cc1 (centres undefined)	?	7.08µM*	16.4µM*	7.08µM*	?
O=C1CCCN1c1ccc(S(=O)(=O)N2CCC(c3ccccc3)CC2)cc1	-4.3%	2.59µM*	?	i	3.2%
Cc1ccccc1NC(=O)Cn1nnc(C(=O)NCc2cccs2)c1N	.	i	.	3.26µM*	.
COc1ccc(S(=O)(=O)Cc2ccc(C(=O)N3CCN(c4cccc(C)c4)C(C)C3)o2)cc1 (centres undefined)	14.6µM*	i	13µM*	3.26µM*	6.51µM*
Cc1ccc(C(=O)N/C(=C\c2ccc(-c3cccc([N+](=O)[O-])c3)o2)C(=O)NCCCN(C)C)cc1	0.2%	i	-0.6%	?	1.4%
Cc1ccc(-c2ccnc(-c3ccc(O)cc3)n2)cc1	7.3%	?	?	i	-1.4%
COc1cc(C(=O)Oc2cccc(C=O)c2)cc(OC)c1OC	16.4µM*	i	-13.8%	i	2.2%
COc1ccc(Cl)cc1NC(=O)CN1CCC(n2nnc3ccccc32)CC1	-18.2%	i	7.31µM*	i	-1.7%
COc1ccc(-c2nc(-c3ccc(O)cc3O)cs2)cc1OC	?	?	9.1%	i	20.6µM*
COc1ccc(N=C2NC(=O)/C(=C/c3ccco3)S2)cc1	7.31µM*	i	?	i	?
O=C(Cc1nnc(NC(=O)Nc2ccccc2)s1)Nc1ccccc1	-22.0%	i	-8.2%	i	0.1%
O=S(=O)(Nc1ncccn1)c1ccc(Cl)cc1	-51.8%	i	-5.2%	i	0.4%
Cc1c(C(=O)N2CCCCC2CCN2CCCC2=O)oc2c(F)cccc12 (centres undefined)	24.5%	.	20.2%	.	1.7%
Cc1ccccc1N1CCN(C2CCCN(C(=O)c3ccsc3)C2)CC1 (centres undefined)	2.3%	i	0.4%	i	?
O=C(COC(=O)c1ccccc1)NC1CCCCCC1	-12.3%	i	13.5%	i	-16.5%
COc1ccc(C(=O)N2CCN(Cc3cc(=O)n4nc(-c5ccccc5C)sc4n3)CC2)cc1OC	.	i	.	i	.
CCCC(=O)N1CCN(c2ccc(NC(=O)c3ccc(OCC)c([N+](=O)[O-])c3)cc2)CC1	-68.7%	11.6µM*	-2.1%	i	-6.2%
Nc1nnc(COc2ccc(Br)cc2Br)s1	-2.3%	i	?	i	-3.7%
CCN(C1CCCCC1)S(=O)(=O)c1ccc(S(=O)(=O)NCCc2ccncc2)cc1	10.6%	20.6µM*	?	i	?
CN(CCc1ccccc1)C(=O)c1ccc(NC(=O)Cc2ccc(NC(=O)C3CCN(C(=O)CCc4ccccc4)CC3)cc2)cc1	8.8%	i	.	i	23.3%
Cc1ccc(N2CC(c3nnc(NC(=O)c4ccco4)s3)CC2=O)cc1C (centres undefined)	.	i	.	i	.
